Source: PubChem (National Center for Advancing Translational Sciences (NCATS))
Most compounds without a hit are left out; they make up all but 2.2% or so of the library.
FUS suppressor = rescues growth of FUS-expressing yeast | S. cerevisiae FUS-expressing, growth rescue, OD600, 24 h | Potency, µM (series often up to 76.6 µM), actives largely listed as activators | AID 1347120 | hit rate 0.24% among 390,000;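 note: plate controls were DMSO vehicle for no effect and reference control for full effect; nearly all actives have a fitted effect of over 55% in size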
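Read-out: OD at 600 nm after 24hr at 30C, reporting rescue of FUS-induced yeast toxicity. Cells at OD 0.005 in galactose (2%) minimal medium; compounds tested in a dilution series; CP55940 titration from 92uM final as control.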
Mito fusion yeast = blocks mitochondrial division or promotes mitochondrial fusion | S. cerevisiae fusion-defective mutant growth rescue, CellTiterGlo 48 h | Potency, µM (top dose mostly 46.1 µM), inactives show at the top dose growth rescue (activation), hits mostly activators | hit rate 0.23% among 320,000 | AID 485298; note: % of control where 0% means no effect; nearly all actives have a fitted effect of over 45% in size
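Read-out: ATP-based luminescence (CellTiterGlo, 10 min ambient) reporting growth of fusion-defective ts yeast after 48 hours at 37C on glycerol/ethanol YPEG medium in the presence of compound.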
Abeta rescue = compounds reversing amyloid beta toxicity in yeast | yeast expressing A-beta42, growth rescue, OD600, 48 h; response scale: 0% DMSO, 100% iron-clioquinol control | Potency, µM (highest dose often 46.1 µM), most hits filed as activators | hit rate 0.063% among 410,000 | AID 1347071; note: nearly all actives have a fitted effect of over 55% in size
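Growth rescue measured by 600 nm absorbance after 48 h yeast culture at 30 C with compound. Values normalized between DMSO and an equimolar ferric chloride plus clioquinol control.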
aSyn rescue = rescues yeast growth from alpha-synuclein toxicity | Yeast expressing alpha-synuclein, growth rescue, BacTiter-Glo, 24 h | Potency, µM (series often up to 46.1 µM), inactives show at the highest dose growth rescue (activation), actives largely listed as activators | hit rate 0.14% among 370,000 | AID 652106; note: % of control where 0% means no effect; nearly all actives have a fitted effect of over 65% in size
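Rescue of yeast growth: cells expressing toxic alpha-synuclein, induced in galactose at OD600 0.02, incubated with compound 24 h at 30 C. ATP luminescence quantified growth; inhibitors of toxicity appear as activators.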
TDP-43 yeast inh = rescues yeast growth from TDP-43 toxicity; TDP-43 expressing yeast growth rescue, BacTiter-Glo, 24 h; Potency, µM (highest dose often 46.1 µM), for the others: top-dose growth rescue (activation), most hits filed as activators; hit rate 1.8% among 410,000; note: % of control where 0% means no effect; nearly all actives have a fitted effect of over 50% in size
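Galactose-induced TDP-43 yeast, OD600=0.02, compound pinned; 24 hr, 30 deg C; BacTiter-Glo luminescence for growth. Inhibitors of TDP-43 toxicity read as activators.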
Starred values were filed as active, the others as inactive; [ ] = another dose, or the depositor's remark. Calls come from the whole dose curve; as a rule, active = well fitted curve in the direction sought with a large enough effect; inconclusive = small, poorly fitted or top-dose-only effect, or another doubt; inactive = no such curve, though single readings can be large; an effect the other way counts as inactive or inconclusive. Potency is the fitted concentration of half-maximal effect.

Results for CCc1ccc(Sc2cc(C(=O)NCc3ccccc3OC)c3ccccc3n2)cc1 ?
FUS suppressor: inactive; Abeta rescue: inactive; aSyn rescue: -1%; TDP-43 yeast inh: 9%

What do the screens show for `O=C(Nc1ccccc1)C1=C[C@H](c2csc3ccccc23)C[C@H](OCc2ccc(CO)cc2)O1`?
FUS suppressor: 11µM*; Mito fusion yeast: 11%; Abeta rescue: inactive; aSyn rescue: 14%; TDP-43 yeast inh: 16%

Results for COc1ccc(Cl)c2sc(NC(=O)C3=COCCO3)nc12 ?
FUS suppressor: inactive; Mito fusion yeast: 4%; Abeta rescue: inactive; aSyn rescue: -1%; TDP-43 yeast inh: -11%

How did O=C1OC(Sc2ccccc2)(c2ccccc2)c2ccccc21 (stereo not drawn) do in these assays?
FUS suppressor: inactive; Abeta rescue: inactive; aSyn rescue: 14%; TDP-43 yeast inh: 11µM*

What do the screens show for `COc1ccc(CCNC(=O)c2cnn3c2NC(=C2CC2)C=C3C(F)F)cc1OC`?
aSyn rescue: 9%

Results for CC(C)(C)[C@H]1C=C(C(=O)NCc2nc3ccccc3[nH]2)O[C@@H](OCCCCO)C1 ?
FUS suppressor: inactive; Mito fusion yeast: 5.6µM*; Abeta rescue: inactive; aSyn rescue: -2%; TDP-43 yeast inh: 19%

Results for O=C(NCc1ccccc1)C1C(c2ccc3c(c2)OCO3)=Nc2ccccc2N1C(=O)c1ccccc1 (stereo not drawn) ?
FUS suppressor: inactive; Abeta rescue: inactive; aSyn rescue: -1%; TDP-43 yeast inh: 13µM*

What do the screens show for `COC(=O)c1cccc(CN2C(=O)SC(Nc3ccc(Cl)cc3)C2=O)c1` (stereo not drawn)?
FUS suppressor: inactive; Abeta rescue: inactive; TDP-43 yeast inh: 16µM*

How did Cc1ccc(Cc2c(-c3ccc(C)cc3)nc3c(C)cc(Br)cn23)cc1 do in these assays?
FUS suppressor: inactive; Abeta rescue: inactive; aSyn rescue: 13%; TDP-43 yeast inh: 6%

Results for O=C(N/N=C/c1cc(Cl)ccc1O)c1ccccc1Br ?
FUS suppressor: inactive; Mito fusion yeast: -3%; Abeta rescue: inconclusive; aSyn rescue: 14µM*; TDP-43 yeast inh: 13µM*

How did CCN(CC)C(=O)C1CCCN(c2ncnc3c2cnn3-c2ccc(Cl)cc2)C1 (stereo not drawn) do in these assays?
FUS suppressor: inconclusive; Mito fusion yeast: 22%; Abeta rescue: inactive; aSyn rescue: 3%; TDP-43 yeast inh: 20µM*

What do the screens show for `CC1CC(C)CN(C(=O)CSCC(=O)Nc2nc(-c3cccs3)cs2)C1` (stereo not drawn)?
FUS suppressor: inactive; Mito fusion yeast: 9%; Abeta rescue: inactive; aSyn rescue: -7%; TDP-43 yeast inh: 0%

What do the screens show for `COc1cccc(/C=C/C(=O)Nc2ccccc2N2CCOCC2)c1`?
FUS suppressor: inactive; Mito fusion yeast: 12%; Abeta rescue: inactive; aSyn rescue: -19%; TDP-43 yeast inh: 22µM*

Results for CC(C)c1ccc(C(=O)Nc2cccc3cccnc23)cc1 ?
FUS suppressor: inactive; Abeta rescue: inactive; TDP-43 yeast inh: inconclusive

How did COc1ccc(OC)c(-c2csc(NC(=O)COC(=O)C3(C)CC3(Cl)Cl)n2)c1 (stereo not drawn) do in these assays?
FUS suppressor: inconclusive; Mito fusion yeast: 16µM*; Abeta rescue: inactive; aSyn rescue: 0%[1.84 µM]; TDP-43 yeast inh: 16%

Results for COC(=O)CCn1c(C)cc(C(=O)COc2ccccc2C(N)=O)c1C ?
FUS suppressor: inactive; Mito fusion yeast: 1%; Abeta rescue: inactive; aSyn rescue: 6%; TDP-43 yeast inh: -12%

How did Oc1c(C(c2ccccn2)N2CCC(Cc3ccccc3)CC2)cc(Cl)c2cccnc12 (stereo not drawn) do in these assays?
FUS suppressor: 25µM*; Mito fusion yeast: 12%; Abeta rescue: inactive; aSyn rescue: -4%; TDP-43 yeast inh: 19%[9.22 µM]

Results for CCOc1ccccc1NC(=O)c1ccc2ccccc2c1 ?
FUS suppressor: inactive; Mito fusion yeast: -1%; Abeta rescue: inactive; aSyn rescue: -3%; TDP-43 yeast inh: 6.3µM*

How did COCCn1c(SCC(=O)c2c[nH]c3ccccc23)nc2cc(C(=O)NCC(C)C)ccc2c1=O do in these assays?
FUS suppressor: inactive; Abeta rescue: inactive; TDP-43 yeast inh: 14%

Results for Cc1nc(Sc2nnnn2C2CC2)c2c(-c3ccccc3)csc2n1 ?
aSyn rescue: 1%

How did Cc1ccccc1-c1nc(C(=O)NCC2CCCO2)cc2c1[nH]c1ccccc12 (stereo not drawn) do in these assays?
FUS suppressor: inactive; Mito fusion yeast: 18%; Abeta rescue: inactive; aSyn rescue: 6%; TDP-43 yeast inh: 10µM*

Results for CC1=NOC(=O)/C1=C/c1ccc(O)c(Cl)c1 ?
FUS suppressor: inactive; Mito fusion yeast: 1%; Abeta rescue: inactive; aSyn rescue: -8%; TDP-43 yeast inh: 18%

What do the screens show for `c1ccc(-c2cc3c(N4CCN(c5ccccc5)CC4)ncnc3s2)cc1`?
FUS suppressor: inactive; Mito fusion yeast: -4%; Abeta rescue: inactive; aSyn rescue: 9%; TDP-43 yeast inh: 28µM*

Results for CCCCNC(=O)CNC(=O)c1cccs1 ?
FUS suppressor: inactive; Mito fusion yeast: -2%; Abeta rescue: inactive; aSyn rescue: 2%; TDP-43 yeast inh: -15%

How did O=C(Nc1ccccc1F)n1ncc2cc(Cl)ccc21 do in these assays?
FUS suppressor: inactive; Mito fusion yeast: 5.6µM*; Abeta rescue: inactive; aSyn rescue: -4%; TDP-43 yeast inh: 5%

What do the screens show for `CN1CCc2c(sc3nc(SCC(=O)N4CCCCC4)n(-c4ccccc4)c(=O)c23)C1`?
FUS suppressor: inactive; Mito fusion yeast: 1%; Abeta rescue: inactive; aSyn rescue: 5.6µM*; TDP-43 yeast inh: -12%

How did COc1ccc(-c2cn3nc(N4CCCC(C(=O)Nc5ccccc5F)C4)sc3n2)cc1 (stereo not drawn) do in these assays?
FUS suppressor: inactive; Abeta rescue: inactive; TDP-43 yeast inh: 16%
